Source: publication PMC10812921, “Transcriptional Coactivator BOB1 (OBF1, OCA-B) Modulates the Specificity of DNA Recognition by the POU-Domain Factors OCT1 and OCT2 in a Monomeric Configuration”

Key:
POU1 (OCT1 POU domain) = POU1 (OCT1 POU domain) (human, UniProt P14859 260-458); assay: EMSA-SELEX-seq; no BOB1; 20 mM Tris-HCl pH 7.6, 140 mM NaCl, 10% glycerol, 0.5 mM EDTA, 0.05% Triton X-100, 0.1 mg/mL BSA, 0.1 mg/mL poly(dI-dC), 5 mM DTT, room temperature, 20 min; high values mean tight binding; details: protein: recombinant; dsDNA, one strand shown
POU1 (OCT1 POU domain), sequence (P14859 260-458): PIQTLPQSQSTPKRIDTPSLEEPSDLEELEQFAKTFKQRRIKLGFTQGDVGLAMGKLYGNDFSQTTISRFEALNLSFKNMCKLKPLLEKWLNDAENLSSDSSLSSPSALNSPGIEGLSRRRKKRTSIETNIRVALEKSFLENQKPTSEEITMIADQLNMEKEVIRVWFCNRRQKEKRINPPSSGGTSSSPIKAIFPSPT
Method in brief: (§1)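 Binding preference is the percentage of sequenced 8-mers matching a motif pattern. Tagged POU-domain proteins expressed in E. coli BL21 were purified under denaturing conditions and renatured. For binding, 30 ng protein met 300 ng of a PCR-amplified double-stranded random 35-nt library, with or without 28 ng coactivator protein, in 20 μL Tris–HCl pH 7.6 binding buffer for 20 min at RT. Complex bands were cut from native 6% PAGE, eluted and PCR-amplified over four rounds, then Illumina-sequenced.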

POU2 (OCT2 POU domain) = target: T1, POU2 (OCT2 POU domain) (human, UniProt P09086 175-386); assay: as above; details: protein: recombinant; dsDNA, one strand shown
T1 sequence: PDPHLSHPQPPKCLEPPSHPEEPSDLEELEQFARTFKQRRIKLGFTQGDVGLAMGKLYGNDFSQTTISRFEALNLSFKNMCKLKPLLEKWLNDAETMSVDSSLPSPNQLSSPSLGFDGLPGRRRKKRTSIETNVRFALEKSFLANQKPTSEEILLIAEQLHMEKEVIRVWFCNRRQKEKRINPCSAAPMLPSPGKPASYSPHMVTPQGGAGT
Method in brief: as §1

[1] = target: POU1 (OCT1 POU domain);BOB1 (OBF1, OCA-B) (human;human, UniProt P14859;Q16633 260-458;1-256, |); assay: EMSA-SELEX-seq; with BOB1 (ternary complex band); 20 mM Tris-HCl pH 7.6, 140 mM NaCl, 10% glycerol, 0.5 mM EDTA, 0.05% Triton X-100, 0.1 mg/mL BSA, 0.1 mg/mL poly(dI-dC), 5 mM DTT, room temperature, 20 min; high values mean tight binding; details: protein: recombinant;recombinant; copies: 1;1; dsDNA, one strand shown
Method in brief: as §1

[2] = target: T2, POU2 (OCT2 POU domain);BOB1 (OBF1, OCA-B) (human;human, UniProt P09086;Q16633 175-386;1-256, |); assay: as above; details: protein: recombinant;recombinant; copies: 1;1; dsDNA, one strand shown
T2 sequence 1: T1 sequence
T2 sequence 2: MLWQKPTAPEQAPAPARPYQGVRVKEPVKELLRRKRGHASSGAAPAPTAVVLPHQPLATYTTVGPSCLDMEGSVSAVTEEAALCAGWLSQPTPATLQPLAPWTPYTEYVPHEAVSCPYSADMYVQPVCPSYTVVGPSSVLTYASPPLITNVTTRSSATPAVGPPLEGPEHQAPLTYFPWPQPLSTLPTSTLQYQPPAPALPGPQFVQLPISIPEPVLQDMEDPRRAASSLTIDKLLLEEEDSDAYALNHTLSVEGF
Method in brief: as §1

Sequence | binding signal (POU1 (OCT1 POU domain)) | binding signal (POU2 (OCT2 POU domain)) | binding signal [1] | binding signal [2]
AGTCCAAT | 0.0385 % of ANNNNAAN 8-mers | 0.0466 % of ANNNNAAN 8-mers | 0.0421 % of ANNNNAAN 8-mers | 0.0371 % of ANNNNAAN 8-mers
AGTCCAAC | 0.0114 % of ANNNNAAN 8-mers | 0.0167 % of ANNNNAAN 8-mers | 0.0144 % of ANNNNAAN 8-mers | 0.0248 % of ANNNNAAN 8-mers
AAGATAAA | 0.0622 % of ANNNNAAN 8-mers | 0.0662 % of ANNNNAAN 8-mers | 0.0585 % of ANNNNAAN 8-mers | 0.0405 % of ANNNNAAN 8-mers
ACAGGAAG | 0.0343 % of ANNNNAAN 8-mers | 0.038 % of ANNNNAAN 8-mers | 0.0332 % of ANNNNAAN 8-mers | 0.0396 % of ANNNNAAN 8-mers
AGCAAAAG | 0.0442 % of ANNNNAAN 8-mers | 0.0322 % of ANNNNAAN 8-mers | 0.062 % of ANNNNAAN 8-mers | 0.0429 % of ANNNNAAN 8-mers
ATGCCAAG | 0.0305 % of ANNNNAAN 8-mers | 0.0357 % of ANNNNAAN 8-mers | 0.025 % of ANNNNAAN 8-mers | 0.0248 % of ANNNNAAN 8-mers
AAGCTAAA | 0.0347 % of ANNNNAAN 8-mers | 0.0449 % of ANNNNAAN 8-mers | 0.0453 % of ANNNNAAN 8-mers | 0.0347 % of ANNNNAAN 8-mers
AGACCAAT | 0.0275 % of ANNNNAAN 8-mers | 0.0219 % of ANNNNAAN 8-mers | 0.0261 % of ANNNNAAN 8-mers | 0.033 % of ANNNNAAN 8-mers
AGAGCAAA | 0.0374 % of ANNNNAAN 8-mers | 0.0293 % of ANNNNAAN 8-mers | 0.0433 % of ANNNNAAN 8-mers | 0.0413 % of ANNNNAAN 8-mers
AGAATAAC | 0.0534 % of ANNNNAAN 8-mers | 0.0673 % of ANNNNAAN 8-mers | 0.0312 % of ANNNNAAN 8-mers | 0.0487 % of ANNNNAAN 8-mers
AATCAAAC | 0.0526 % of ANNNNAAN 8-mers | 0.057 % of ANNNNAAN 8-mers | 0.0765 % of ANNNNAAN 8-mers | 0.0405 % of ANNNNAAN 8-mers
AAGGCAAT | 0.0519 % of ANNNNAAN 8-mers | 0.0489 % of ANNNNAAN 8-mers | 0.057 % of ANNNNAAN 8-mers | 0.0495 % of ANNNNAAN 8-mers
AACTCAAC | 0.0168 % of ANNNNAAN 8-mers | 0.0288 % of ANNNNAAN 8-mers | 0.0172 % of ANNNNAAN 8-mers | 0.0182 % of ANNNNAAN 8-mers
AGATAAAC | 0.04 % of ANNNNAAN 8-mers | 0.0506 % of ANNNNAAN 8-mers | 0.0519 % of ANNNNAAN 8-mers | 0.0487 % of ANNNNAAN 8-mers
ATACAAAC | 0.0648 % of ANNNNAAN 8-mers | 0.0512 % of ANNNNAAN 8-mers | 0.0819 % of ANNNNAAN 8-mers | 0.0528 % of ANNNNAAN 8-mers
ATTATAAG | 0.121 % of ANNNNAAN 8-mers | 0.163 % of ANNNNAAN 8-mers | 0.0843 % of ANNNNAAN 8-mers | 0.0966 % of ANNNNAAN 8-mers
AATGAAAA | 0.164 % of ANNNNAAN 8-mers | 0.152 % of ANNNNAAN 8-mers | 0.202 % of ANNNNAAN 8-mers | 0.114 % of ANNNNAAN 8-mers
AGTCGAAA | 0.0431 % of ANNNNAAN 8-mers | 0.0414 % of ANNNNAAN 8-mers | 0.0324 % of ANNNNAAN 8-mers | 0.0322 % of ANNNNAAN 8-mers
ACCGCAAA | 0.0179 % of ANNNNAAN 8-mers | 0.0167 % of ANNNNAAN 8-mers | 0.018 % of ANNNNAAN 8-mers | 0.0124 % of ANNNNAAN 8-mers
AACAGAAA | 0.042 % of ANNNNAAN 8-mers | 0.0409 % of ANNNNAAN 8-mers | 0.0355 % of ANNNNAAN 8-mers | 0.033 % of ANNNNAAN 8-mers
ACTCGAAA | 0.0271 % of ANNNNAAN 8-mers | 0.0357 % of ANNNNAAN 8-mers | 0.0293 % of ANNNNAAN 8-mers | 0.0314 % of ANNNNAAN 8-mers
ACGCGAAG | 0.0172 % of ANNNNAAN 8-mers | 0.0121 % of ANNNNAAN 8-mers | 0.0168 % of ANNNNAAN 8-mers | 0.0239 % of ANNNNAAN 8-mers
ATTATAAA | 0.152 % of ANNNNAAN 8-mers | 0.204 % of ANNNNAAN 8-mers | 0.0691 % of ANNNNAAN 8-mers | 0.0801 % of ANNNNAAN 8-mers
ATAGGAAA | 0.131 % of ANNNNAAN 8-mers | 0.112 % of ANNNNAAN 8-mers | 0.213 % of ANNNNAAN 8-mers | 0.146 % of ANNNNAAN 8-mers
AATAAAAT | 0.214 % of ANNNNAAN 8-mers | 0.214 % of ANNNNAAN 8-mers | 0.185 % of ANNNNAAN 8-mers | 0.164 % of ANNNNAAN 8-mers
ACCGGAAT | 0.0412 % of ANNNNAAN 8-mers | 0.0489 % of ANNNNAAN 8-mers | 0.0398 % of ANNNNAAN 8-mers | 0.0454 % of ANNNNAAN 8-mers
AGGTCAAT | 0.0557 % of ANNNNAAN 8-mers | 0.0662 % of ANNNNAAN 8-mers | 0.0437 % of ANNNNAAN 8-mers | 0.0636 % of ANNNNAAN 8-mers
AGAAAAAG | 0.0534 % of ANNNNAAN 8-mers | 0.0581 % of ANNNNAAN 8-mers | 0.0468 % of ANNNNAAN 8-mers | 0.0421 % of ANNNNAAN 8-mers
AACCAAAT | 0.166 % of ANNNNAAN 8-mers | 0.121 % of ANNNNAAN 8-mers | 0.257 % of ANNNNAAN 8-mers | 0.18 % of ANNNNAAN 8-mers
ACCATAAG | 0.0324 % of ANNNNAAN 8-mers | 0.0414 % of ANNNNAAN 8-mers | 0.0238 % of ANNNNAAN 8-mers | 0.0248 % of ANNNNAAN 8-mers
